Experiment [1] deals with 3',5'-cyclic-AMP phosphodiesterase 4B (Homo sapiens) (UniProt Q07343). Kind of experiment: qHTS Assay for Inhibitors of PDE-IV (AID 607; active = well fitted activation curve with a large enough effect in the main read-out, with a control signal flat, not every such curve was filed as active; note: % of control where 0% means no effect). The gist of the method:
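The readout is membrane depolarisation from a cAMP-sensing CNG channel, detected with a potential dye at ex 535/em 590. Cells were HEK293-derived (endogenous PDE-IV) at 1000 cells/well, titrated up to 22.9 uM final.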

Experiment [2] deals with Guanine nucleotide-binding protein G(i) subunit alpha-1 (Homo sapiens) (UniProt P63096). Kind of experiment: qHTS Assay for Inhibitors of RGS12 GoLoco Motif Activity (Green Fluorophore) (AID 879).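 For activity, negative = inhibition: 0% = labeled peptide with Gαi1 and full inhibition = labeled peptide alone without protein; negative values mean loss of peptide binding seen as reduced polarization.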 Note: potency is the fitted concentration of half-maximal effect. The gist of the method:
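Fluorescence polarization assay: 50 nM Gαi1 with 10 nM FITC-labeled RGS12 GoLoco peptide in 10 mM Tris pH 7.5, 150 mM NaCl, 0.1 mM GDP, 0.05% NP40, 10 min at room temperature with compound.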
For orientation: qHTS replaces the single test concentration by a dilution series.

Experiment [3] has as its target Cytochrome P450 3A4 (Homo sapiens) (UniProt P08684). Kind of experiment: qHTS Assay for Inhibitors and Substrates of Cytochrome P450 3A4 (AID 884). For activity change, negative = inhibition: % is set by controls: 0 for no effect and ±100 for the full control effect. Note: nearly all actives have a fitted effect of over 50% in size. Note: potency is the fitted concentration of half-maximal effect. A digest of the protocol:
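20 nM human CYP3A4 with 25 uM Luciferin-PPXE (at KM) in 200 mM KPO4, preincubated 10 min with compound; NADPH regeneration started a 60 min RT reaction. Luciferin detected by luminescence, normalized to 57 uM ketoconazole as full inhibition.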

Experiment [4] in a line: Confirmation and Secondary Assay for Modulators of Hemoglobin Beta Chain Splicing at IVS2 654 locus (AID 910).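 Note: HeLa cells stably carrying EGFP split by mutant beta-globin IVS2-654 intron; % of control where 0% means no effect.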 A digest of the protocol:
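HeLa cells stably expressing EGFP interrupted by β-globin IVS2-654 intron, seeded overnight in Opti-MEM/2% FCS, then treated 2 days at 37 °C. Restored splicing read as total peak GFP intensity per well by laser scanning cytometry (488 nm excitation, 500–520 nm emission); 500 nM antisense PNA as control.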

Experiment [5] in a line: Cellular Toxicity (caspase-3) HepG2 (AID 654).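 Note: cells exposed to compound for 16 hours before reading; 0% = DMSO alone and 100% = caspase signal from 100 µM tamoxifen.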 A digest of the protocol: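 HepG2 cells (1500/well) in complete medium were treated with compounds for 16 hr at 37 °C. Caspase-3/7 activity was then read as luminescence from peptide-aminoluciferin cleavage. AC50 came from Hill fits, normalized to DMSO and 100 uM tamoxifen.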
Experiment [6] can be described thus: Cellular Toxicity (caspase-3) Jurkat (AID 655).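 Note: cells exposed to compound for 16 h at 37 °C before reading.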 A digest of the protocol:
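5000 Jurkat cells/well; compound 16 hr, 37 °C; Caspase-Glo 3/7 added, 20 min RT; luminescence read. Norm: DMSO = 0%, tamoxifen 100 uM = 100%. AC50, Hill model.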

Experiment [7] is described as follows: Cellular Toxicity (caspase-3) HUV-EC-C (AID 656).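 Note: 0% = DMSO basal and 100% = 100 µM tamoxifen.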 A digest of the protocol: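 qHTS; HUV-EC-C, 1000 cells/well; 5 hr settle, 16 hr cmpd, 37°C; Caspase-Glo 3/7, 20 min RT; luminescence. Norm: DMSO = 0%, tamoxifen 100 uM = 100%. Hill-fit AC50.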
Experiment [8] in a line: Cellular Toxicity (caspase-3) SHSY5Y (AID 657). A digest of the protocol:
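qHTS, SH-SY5Y, 1500 cells/well, 5 h pre-incubation 37 °C; compound 16 h 37 °C; Caspase-Glo 3/7 1 h RT; luminescence. Norm.: DMSO = 0, 10 uM staurosporine = 100%. Hill fit → AC50.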

A short description of experiment [9]: Cellular Toxicity (caspase-3) MRC-5 (AID 659).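 Note: 0% = DMSO basal and 100% = 10 µM staurosporine.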 The following applies: Potency: caspase-3 activation. The gist of the method:
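MRC-5 human normal lung fibroblasts, 1500 cells/well, treated 16 h at 37 °C in complete medium. Caspase 3/7 measured by Caspase-Glo luminescence after 1 h at room temperature. Normalized to DMSO and 10 uM staurosporine; AC50 from Hill fit.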

A short description of experiment [10]: Cellular Toxicity (caspase-3) Mesangial (AID 660). The gist of the method: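 Human renal glomerular mesangial cells (1000/well) were treated with compounds for 16 h at 37 °C in complete medium, then caspase 3/7 activity was read by Caspase-Glo luminescence. Data were normalized to DMSO and 100 uM tamoxifen; AC50 from Hill fits.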
The nature of experiment [11]: Cellular Toxicity (caspase-3) SK-N-SH (AID 661).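 Note: 0% = DMSO basal and 100% = 10 µM staurosporine.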 The conditions noted are these: SK-N-SH caspase-3 activation, qHTS; caspase-3 activation: at 91.7 µM (top of the series), DMSO as zero, staurosporine as full. A digest of the protocol: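 SK-N-SH human neuroblastoma cells (1500/well) were treated with compounds for 16 hr at 37 °C in complete medium; caspase 3/7 activity was read by Caspase-Glo luminescence. AC50 came from Hill fits of data normalized to DMSO and 10 uM staurosporine.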

Experiment [12] can be described thus: Cellular Toxicity (caspase-3) H-4-II-E (AID 663).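 Note: cells exposed to compound for 16 hr before readout; 0% = DMSO basal and 100% = 100 µM tamoxifen.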 The gist of the method: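 Rat hepatoma H-4-II-E cells (1500/well) plated 5 hr, then exposed to compound titrations for 16 hr at 37 °C. Caspase-Glo 3/7 luminescence read after 20 min at RT; data normalized to DMSO and 100 uM tamoxifen, AC50 from Hill fits.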
The nature of experiment [13]: Cellular Toxicity (caspase-3) Hek293 (AID 664).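 Note: cells exposed to compound for 16 h at 37 °C before readout.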 A digest of the protocol:
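HEK293 cells were exposed to compounds in complete medium for 16 hr at 37 °C, then caspase-3/7 activity was read by Caspase-Glo 3/7 luminescence after 20 min at room temperature. Data normalized to DMSO and 100 uM tamoxifen; AC50 from Hill fits.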

The nature of experiment [14]: Cellular Toxicity (caspase-3) N2a (AID 665).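 Note: compound exposure lasted 16 h at 37 °C before readout.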 The gist of the method:
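Mouse N2a neuroblastoma cells (1500/well) were treated with compounds for 16 h at 37 °C, then caspase-3/7 activity was read by Caspase-Glo luminescence after 1 h at room temperature. Data were normalized to DMSO and 10 uM staurosporine; AC50 from Hill fits.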

Experiment [15] in a line: Cellular Toxicity (caspase-3) NIH 3T3 (AID 666).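 Note: caspase signal read after 16 h compound exposure; 0% = DMSO basal and 100% = 100 µM tamoxifen stimulation.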 A digest of the protocol: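 Mouse NIH 3T3 fibroblasts (1000 cells/well) were treated with compound for 16 hr at 37°C in complete medium; caspase-3/7 activity was read by Caspase-Glo luminescence. Normalized to DMSO and 100 uM tamoxifen; AC50 from Hill fits.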
For experiment [16], the target named is Cytochrome P450 2D6 (Homo sapiens) (UniProt P10635). Kind of experiment: qHTS Assay for Inhibitors and Substrates of Cytochrome P450 2D6 (AID 891).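 For activity change, negative = inhibition: luciferin methyl ether substrate demethylated by CYP2D6 with NADPH regeneration; % is set by controls: 0 for no effect and ±100 for the full control effect.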 Note: nearly all actives have a fitted effect of over 60% in size. Note: potency is the fitted concentration of half-maximal effect. A digest of the protocol:
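Human CYP2D6 (5 nM) with 30 uM Luciferin-ME EGE (at Km) in 100 mM KPO4, compound preincubated 10 min, then NADPH regeneration system for 60 min at room temperature. Luciferin read by luminescence; normalized to 1.43 uM quinidine.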

Experiment [17] deals with Cytochrome P450 2C19 (Homo sapiens) (UniProt P33261). Nature of the experiment: qHTS Assay for Inhibitors and Substrates of Cytochrome P450 2C19 (AID 899). For activity, negative = inhibition: % is set by controls: 0 for no effect and ±100 for the full control effect. Note: nearly all actives have a fitted effect of over 60% in size. Note: potency is the fitted concentration of half-maximal effect. A digest of the protocol:
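Signal comes from luciferase acting on luciferin released by CYP2C19-mediated hydroxylation of Luciferin-H EGE, 10uM (KM). Assay mix: 5nM enzyme, 50mM KPO4; 60 min at 37C with NADPH regeneration. Data normalized against 57uM ketoconazole.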

The target of experiment [18] is Cytochrome P450 2C9 (Homo sapiens) (UniProt P11712). Nature of the experiment: qHTS Assay for Inhibitors and Substrates of Cytochrome P450 2C9 (AID 883). Note: nearly all actives have a fitted effect of over 60% in size. Note: potency is the fitted concentration of half-maximal effect. A digest of the protocol:
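Signal: luciferase luminescence reporting luciferin produced by CYP2C9. Conditions: 10nM enzyme, Luciferin-H 100uM at KM, 25mM KPO4, 37C, 60 min NADPH-driven reaction. Reference: 57uM sulphaphenazole as 100% inhibition.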

Experiment [19] in a line: qHTS Assay for Identification of Small Molecule Antagonists for NFkB Signaling Pathway (AID 895; active = well fitted inhibition curve with a large enough effect in the signal ratio, with a control signal flat, not every such curve was filed as active; the % refers to the signal ratio; note: % is set by controls: 0 for no effect and ±100 for the full control effect). A digest of the protocol: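 ME-180 NFkB-bla cells (beta-lactamase under NFkB response element), plated overnight, treated with compound then 10 pM TNF alpha (about EC50) for 5 hrs at 37 C. LiveBLAzer FRET read at 460/530 nm emission, 405 nm excitation.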
The target in experiment [20] is Cytochrome P450 3A4 (Homo sapiens) (UniProt P08684). Nature of the experiment: qHTS Assay for Activators of Cytochrome P450 3A4 (AID 885). Note: nearly all actives have a fitted effect of over 65% in size. A digest of the protocol:
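Steps: enzyme/substrate mix dispensed; compound added, 10 min RT; NADPH regeneration solution added, 60 min RT; luciferin detection buffer stops reaction; 20 min later luminescence measured.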

Experimental findings from PubChem BioAssay (NCATS) are described below.

Where “and” joins values, the source holds several entries; their conditions need not be identical. Identical values can stand only once. Values without a mark were called inactive. Records with an inconclusive call do not appear. Calls of active or inactive are those of the source. Unless noted, calls come from the whole dose curve; as a rule, active = well fitted curve in the direction sought with a large enough effect; inconclusive = small, poorly fitted or top-dose-only effect, or another doubt; inactive = no such curve, though single readings can be large; an effect the other way counts as inactive or inconclusive.

Chain of Cytochrome P450 3A4 (Homo sapiens) (P08684 whole entry, looked up): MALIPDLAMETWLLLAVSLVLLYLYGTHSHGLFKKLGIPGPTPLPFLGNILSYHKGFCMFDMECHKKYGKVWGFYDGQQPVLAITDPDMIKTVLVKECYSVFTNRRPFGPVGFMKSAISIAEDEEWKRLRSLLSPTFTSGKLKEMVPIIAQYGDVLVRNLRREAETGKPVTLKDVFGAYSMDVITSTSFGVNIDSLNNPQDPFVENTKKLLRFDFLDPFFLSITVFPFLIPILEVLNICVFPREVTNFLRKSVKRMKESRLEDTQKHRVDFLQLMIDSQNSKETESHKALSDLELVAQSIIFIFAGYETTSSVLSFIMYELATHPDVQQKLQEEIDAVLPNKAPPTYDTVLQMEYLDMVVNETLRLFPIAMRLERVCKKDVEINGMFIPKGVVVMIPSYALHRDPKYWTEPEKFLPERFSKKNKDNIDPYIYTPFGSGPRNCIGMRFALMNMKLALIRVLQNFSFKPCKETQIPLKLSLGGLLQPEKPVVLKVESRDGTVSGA
Chain of Cytochrome P450 2C9 (Homo sapiens) (P11712 whole entry, looked up): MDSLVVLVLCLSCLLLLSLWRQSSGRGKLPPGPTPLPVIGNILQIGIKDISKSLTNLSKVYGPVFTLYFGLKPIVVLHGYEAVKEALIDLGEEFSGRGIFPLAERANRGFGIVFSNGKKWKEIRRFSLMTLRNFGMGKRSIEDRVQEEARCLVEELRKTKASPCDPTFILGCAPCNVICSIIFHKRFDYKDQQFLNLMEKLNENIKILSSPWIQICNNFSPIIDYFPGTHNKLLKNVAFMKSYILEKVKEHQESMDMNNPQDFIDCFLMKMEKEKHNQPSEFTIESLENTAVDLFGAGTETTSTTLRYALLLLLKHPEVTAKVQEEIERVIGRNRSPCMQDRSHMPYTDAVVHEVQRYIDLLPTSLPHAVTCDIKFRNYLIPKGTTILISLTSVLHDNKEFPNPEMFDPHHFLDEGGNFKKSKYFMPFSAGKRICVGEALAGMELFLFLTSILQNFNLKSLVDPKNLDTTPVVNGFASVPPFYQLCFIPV
Chain of Guanine nucleotide-binding protein G(i) subunit alpha-1 (Homo sapiens) (P63096 whole entry, looked up): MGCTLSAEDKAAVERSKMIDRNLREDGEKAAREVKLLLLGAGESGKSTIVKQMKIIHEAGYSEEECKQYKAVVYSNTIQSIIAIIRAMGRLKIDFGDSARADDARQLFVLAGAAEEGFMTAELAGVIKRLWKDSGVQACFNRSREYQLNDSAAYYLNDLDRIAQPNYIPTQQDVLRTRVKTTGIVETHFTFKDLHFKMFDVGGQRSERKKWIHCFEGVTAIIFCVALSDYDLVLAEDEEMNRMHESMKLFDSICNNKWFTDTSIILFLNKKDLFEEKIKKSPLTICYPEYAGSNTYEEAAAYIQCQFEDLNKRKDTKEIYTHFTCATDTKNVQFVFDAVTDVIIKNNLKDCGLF
Chain of Cytochrome P450 2D6 (Homo sapiens) (P10635 whole entry, looked up): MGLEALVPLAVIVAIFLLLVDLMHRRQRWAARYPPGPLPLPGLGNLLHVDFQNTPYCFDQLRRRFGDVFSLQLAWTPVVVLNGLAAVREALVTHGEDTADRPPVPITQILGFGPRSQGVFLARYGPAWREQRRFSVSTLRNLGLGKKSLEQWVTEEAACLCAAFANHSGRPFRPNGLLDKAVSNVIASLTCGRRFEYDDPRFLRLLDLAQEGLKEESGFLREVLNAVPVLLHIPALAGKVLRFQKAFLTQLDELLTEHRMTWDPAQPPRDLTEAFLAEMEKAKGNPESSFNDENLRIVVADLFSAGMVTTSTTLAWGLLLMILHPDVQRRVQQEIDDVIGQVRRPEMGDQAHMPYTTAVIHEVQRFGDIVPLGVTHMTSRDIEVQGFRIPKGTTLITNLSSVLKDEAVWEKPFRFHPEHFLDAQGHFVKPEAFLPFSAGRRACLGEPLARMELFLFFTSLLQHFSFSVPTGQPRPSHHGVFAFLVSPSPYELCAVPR
Chain of 3',5'-cyclic-AMP phosphodiesterase 4B (Homo sapiens) (Q07343 whole entry, looked up): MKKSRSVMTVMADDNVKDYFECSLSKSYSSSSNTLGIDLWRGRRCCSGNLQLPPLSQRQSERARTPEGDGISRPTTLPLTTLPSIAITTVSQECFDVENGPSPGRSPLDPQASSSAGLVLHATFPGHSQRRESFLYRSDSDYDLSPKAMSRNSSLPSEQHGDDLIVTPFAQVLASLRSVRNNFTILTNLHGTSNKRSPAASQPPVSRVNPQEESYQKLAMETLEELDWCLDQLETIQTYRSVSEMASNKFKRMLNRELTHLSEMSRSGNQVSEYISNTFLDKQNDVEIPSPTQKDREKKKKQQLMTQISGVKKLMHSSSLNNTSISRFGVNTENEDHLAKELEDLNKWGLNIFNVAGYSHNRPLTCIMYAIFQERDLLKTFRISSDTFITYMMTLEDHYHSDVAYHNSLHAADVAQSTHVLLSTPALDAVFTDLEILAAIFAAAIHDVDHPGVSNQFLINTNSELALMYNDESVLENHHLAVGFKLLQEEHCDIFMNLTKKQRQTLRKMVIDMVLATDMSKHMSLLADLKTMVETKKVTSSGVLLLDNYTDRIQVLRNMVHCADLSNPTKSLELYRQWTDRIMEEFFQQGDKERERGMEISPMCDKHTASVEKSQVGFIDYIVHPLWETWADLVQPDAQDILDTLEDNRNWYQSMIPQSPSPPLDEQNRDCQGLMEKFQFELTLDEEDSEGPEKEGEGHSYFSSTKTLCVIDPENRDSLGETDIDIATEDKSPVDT
Chain of Cytochrome P450 2C19 (Homo sapiens) (P33261 whole entry, looked up): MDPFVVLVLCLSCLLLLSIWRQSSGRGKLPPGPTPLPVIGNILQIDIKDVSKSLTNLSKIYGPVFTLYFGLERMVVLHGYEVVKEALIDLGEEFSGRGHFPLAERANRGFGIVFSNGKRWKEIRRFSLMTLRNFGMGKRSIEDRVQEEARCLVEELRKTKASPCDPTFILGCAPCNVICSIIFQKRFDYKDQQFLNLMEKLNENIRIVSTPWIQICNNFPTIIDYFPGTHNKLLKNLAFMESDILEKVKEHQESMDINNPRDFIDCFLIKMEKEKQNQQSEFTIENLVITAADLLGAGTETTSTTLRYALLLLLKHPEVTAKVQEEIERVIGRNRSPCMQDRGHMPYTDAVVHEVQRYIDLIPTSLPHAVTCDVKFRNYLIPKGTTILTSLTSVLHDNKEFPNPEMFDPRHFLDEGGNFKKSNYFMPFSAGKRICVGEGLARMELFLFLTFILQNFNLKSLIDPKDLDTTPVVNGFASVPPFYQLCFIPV

As for `COc1ccc2[nH]cc(CCN)c2c1`, the Potency entry in [1], in [2] and in experiment [3] was “inactive” throughout. In addition, the compound was called inactive in [4].

Consider `CC(C)(C)c1cc(O)ccc1O`, for which the Potency entry in [1], in [6], in [9], in experiment [11], in experiment [15] and in [3] was “inactive” each time. Besides, the compound was called inactive in [5], in experiment [7], in [8], in experiment [10], in experiment [12] and in [13]. Moreover, in [14], the compound was called inactive. In addition, the activity change, negative = inhibition in experiment [16] was 11.9% [at 11.4 µM]. Moreover, the activity, negative = inhibition in experiment [17] was -31.1% [at 11.4 µM].

`CCCN(CCC)CCc1c[nH]c2ccc(C(N)=O)cc12`: the Potency entry in [1], in [2], in experiment [18] and in [19] was “inactive” in each case.

Regarding `O=S1(=O)N(CCN2CC=C(c3c[nH]c4cc(F)ccc34)CC2)c2cccc3c2N1CCC3`, the Potency entry in experiment [1], in experiment [2] and in experiment [19] was “inactive” throughout. Further, the Potency in experiment [3] was 5.01 µM (active); in experiment [16], 199 nM (active); in experiment [17] it was 6.31 µM (active). The compound was called inactive in experiment [20].

Turning to `NCCCP(=O)(O)O`, the Potency entry in experiment [1] and in [2] was “inactive” in each case. Moreover, in experiment [20], the compound was called inactive.

With `O=c1c2ccccc2[se]n1-c1ccccc1`, in experiment [1], the Potency entry was “inactive”. Besides, the Potency was 12.6 µM (active) in experiment [2]; 1 µM (active) and 79.4 nM (active) in experiment [18]; 3.98 µM (active) and 25.1 µM (active) in experiment [3]; 10 µM (active) and 1 µM (active) in experiment [16]; 1.58 µM (active) and 126 nM (active) in experiment [17]. Besides, the outcome in experiment [20] was inactive.

As to `Cc1sc2ccccc2c1CC1=NCCN1`, the Potency result in experiment [1] and in experiment [2] was “inactive” throughout.

As to `C[N+](C)(C)CC#CCOC(=O)Nc1cccc(Cl)c1`, the Potency entry in experiment [1] and in experiment [2] was “inactive” each time.

In the case of `CN1CCc2cccc(Cl)c2CC1`, the Potency result in experiment [1] and in experiment [2] was “inactive” throughout.

As for `Nc1ccc(CCN2CCN(c3cccc(C(F)(F)F)c3)CC2)cc1`, the Potency entry in [1] and in experiment [2] was “inactive” in each case. The Potency in experiment [3] and in experiment [17] was 7.94 µM (active) each time. Further, the compound was classed as inactive in [20].

In the case of `Cc1c2ccncc2c(C)c2c1[nH]c1ccccc12`, the Potency result in experiment [1] and in [2] was “inactive” each time. Further, the Potency in experiment [3] was 158 nM (active) and 398 nM (active); in [16], 31.6 µM (active) and 6.31 µM (active); in experiment [17], 6.31 µM (active) and 3.16 µM (active). The compound was called inactive in experiment [20].

For the compound `NNC(=O)c1ccc(O)cc1`, the Potency result in [1], in experiment [2] and in experiment [19] was “inactive” each time. The Potency in experiment [3] was 5.01 µM (active). For the same compound, the compound was classed as inactive in experiment [20].

With `N#CC(C#N)=Cc1cc(O)c(O)c(O)c1`, the Potency entry in experiment [1] and in experiment [2] was “inactive” each time. In addition, in experiment [20], the call was inactive.

For the compound `CCCN1CCc2cc(O)cc3c2[C@H]1Cc1ccc(O)c(O)c1-3`, in experiment [1], the Potency entry is “inactive”.

For `c1ccc2c(c1)[I+]c1ccccc1-2`, the Potency entry in experiment [1] and in experiment [2] was “inactive” each time. The Potency in experiment [3] was 3.16 µM (active); in [16], 3.98 µM (active) and 794 nM (active); in experiment [17], 501 nM (active) and 63.1 nM (active). Further, in experiment [20], the compound was called inactive.

With `C[N+]1(C)[C@@H]2CC[C@H]1CC(OC(=O)c1c[nH]c3ccccc13)C2` (stereo partly specified), the Potency result in experiment [1] and in experiment [2] was “inactive” throughout. Besides, the Potency in [3] was 7.94 µM (active). Moreover, the compound was classed as inactive in experiment [20].

Turning to `C[C@H](N)CN1CCc2ccc(Br)cc21`, the Potency result in experiment [1] and in experiment [2] was “inactive” in each case.

As to `NC(N)=NOCC[C@H](N)C(=O)O`, the Potency result in experiment [1] and in [2] was “inactive” throughout.

As to `CCCCCCC(C)(C)c1ccc([C@@H]2C[C@H](O)CC[C@H]2CCCO)c(O)c1`, the Potency entry in experiment [1] is “inactive”.

Regarding `O=[N+]([O-])c1cc(O)c(O)c([N+](=O)[O-])c1`, the Potency entry in [1], in experiment [2], in [16], in experiment [19] and in [17] was “inactive” in each case. Also, the Potency in [18] is 10 µM (active) and 794 nM (active). For the same compound, in experiment [4], the result was inactive.

Take `NC(=O)COc1c(F)cc(SCCNS(=O)(=O)c2ccccc2)cc1F`: the Potency result in experiment [1] and in experiment [2] was “inactive” each time. For the same compound, the call in experiment [20] was inactive.
